Measurements from ChEMBL document CHEMBL3988442, “University of Dundee, Small-Polar-MMV Screening Library” (2021).

Experiments:
[1] = target: T1, Aspartate--tRNA(Asp/Asn) ligase (Mycobacterium tuberculosis (strain ATCC 25618 / H37Rv)) (UniProt P9WFW3); experiment: Assay for Asp RNA synthetase-1 from Mycobacterium tuberculosis; assay type: functional; design: scale not given: direction of the effect not stated beside the values; details: 30 µM; further: in the data most compounds retested in dose-response had high values
T1 sequence (whole entry): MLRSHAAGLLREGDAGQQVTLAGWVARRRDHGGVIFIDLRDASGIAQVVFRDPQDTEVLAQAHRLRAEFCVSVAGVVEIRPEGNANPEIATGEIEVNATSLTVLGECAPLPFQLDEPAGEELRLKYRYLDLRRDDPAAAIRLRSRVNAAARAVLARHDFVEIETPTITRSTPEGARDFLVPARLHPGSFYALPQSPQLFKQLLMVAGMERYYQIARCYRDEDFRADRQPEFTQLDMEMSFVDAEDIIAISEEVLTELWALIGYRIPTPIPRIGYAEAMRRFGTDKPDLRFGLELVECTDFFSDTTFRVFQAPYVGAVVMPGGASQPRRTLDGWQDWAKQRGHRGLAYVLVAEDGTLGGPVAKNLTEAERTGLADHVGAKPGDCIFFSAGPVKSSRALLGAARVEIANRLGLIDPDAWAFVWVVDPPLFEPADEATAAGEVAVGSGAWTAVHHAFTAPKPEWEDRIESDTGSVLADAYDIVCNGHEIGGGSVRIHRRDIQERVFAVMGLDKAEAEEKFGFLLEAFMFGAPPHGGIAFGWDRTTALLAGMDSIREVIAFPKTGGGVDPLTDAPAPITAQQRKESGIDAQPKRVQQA

[2] = target: Shiga toxin 2 (Escherichia coli O157:H7) (UniProt P09385+P09386); experiment: E. coli 0.157:H7 Shiga Toxin SOP - stx2 screening assay; assay type: functional; design: scale not given: direction of the effect not stated beside the values; details: 30 µM

Row | Structure (SMILES) | Percent Effect [1] [%] | Percent Effect [2] [%]
1 | CCN1CCN(c2nc(C(C)C)nc3c(C)nn(CC)c23)CC1 | -2.11 | -52.4
2 | Cc1ccc(CN2CCC3(CC(C(=O)NCC4CC4)=NO3)C2)cc1C (configuration not stated) | 7.45 | -15.5
3 | Cc1[nH]/c(=N\C(=O)c2csc(NCC(C)C)n2)sc1C | 0.43 | 12
4 | Cc1cc(CN(C)Cc2cc3c(cc2OC(F)F)OCO3)on1 | 4.16 | 19.4
5 | Cn1ccc(C(=O)NC2CCN(c3ncccn3)CC2)cc1=O | 4.84 | 24.2
6 | Cc1cccc(CN(Cc2ccc(C)o2)C2CC(C)(C)NC(C)(C)C2)n1 | -1.8 | 3.65
7 | c1cc(CN2CCN(Cc3cscn3)CC2)cs1 | 1.38 | 26.6
8 | Cc1ccc2oc(C(=O)N3CCc4nnc(N(C)C)cc4C3)cc2n1 | 1.25 | -14.3
9 | CN1CCN(C[C@@H]2OC[C@H]3CN(Cc4ccsc4)CC[C@H]32)CC1 | -4.08 | 3.13
10 | CC(=O)Nc1ncc(S(=O)(=O)Nc2ccc(F)cc2)s1 | 2 | -10.2
11 | COCCNc1ccc(CNC(=O)Nc2cn[nH]c2)cc1 | -0.4 | -2.17
12 | CC(C)N(C)Cc1nnc2n1CCN(Cc1ccncc1)CC2 | 3.87 | 1.49
13 | N#Cc1cn(C2CC2)c(=O)n(CC(O)c2ccc(OC(F)F)cc2)c1=O (configuration not stated) | 1.23 | 14
14 | CCOCCn1nc(C)cc1C(=O)N1CCN(C(C)C)C(CC)C1 (configuration not stated) | -1.08 | 10.1
15 | c1ccc(C2CCN(c3cncc(-n4cccn4)n3)CC2)cc1 | -0.999 | -5.12
16 | Cc1ccc(C2CCCCCN2Cc2cn(C)nc2C)cc1 (configuration not stated) | -5.2 | -29
17 | Cc1ccoc1C(=O)N1C[C@@H]2[C@@H](C1)OCC(=O)N2Cc1cccnc1 | 2 | -12.8
18 | CCn1ccnc1CN1CCN(C(C)C(=O)NC2CCCCC2)CC1 (configuration not stated) | -1.01 | 22
19 | CCN(Cc1ccc2c(c1)OCCO2)C(=O)NCc1nc(C)cs1 | -0.519 | 28.5
20 | CCOC(=O)CCNC(=O)N1CCN(c2nc3ccccc3n2C)CC1 | -4.71 | -68.4
21 | COCCc1noc(CNCC2CCCN2c2cccnn2)n1 (configuration not stated) | 4.93 | -3.58
22 | Cc1cnn(CCNCc2cccnc2)c1 | -0.568 | -3.36
23 | O=C(COc1ccc2c(c1)CCC2)N1CCOCC1c1ncon1 (configuration not stated) | -4.77 | 22.5
24 | CC(=O)N1CCC(c2cc(C(F)(F)F)n3ccnc3n2)CC1 | 6.9 | -9.96
25 | COc1ccc(Br)c(C(=O)NCC2CCN(S(=O)(=O)C3CC3)CC2)c1 | -8.22 | -0.843
26 | CC(=O)N1N=C(c2ccccc2)OC1C(=O)NCCc1cccc(Cl)c1 (configuration not stated) | -3.19 | 19.6

Row | Structure (SMILES) | Percent Effect [1] [%] | Percent Effect [2] [%]
27 | Cc1nn(C)c(N(C)C)c1CNCc1cccnc1 | -1.51 | -13
28 | Cc1ccc(CN2Cc3nnn(C)c3C(COCCN(C)C)C2)s1 (configuration not stated) | -3 | -6.76
29 | N#Cc1ncn(CCC(=O)Nc2c(Cl)cccc2Cl)n1 | 6.68 | -17.7
30 | OC(COCc1ccccc1Cl)CN1CC(n2cccn2)C1 (configuration not stated) | 0.411 | 29.1
31 | CCCn1ncc(CN2C[C@@H]3CCCN3C[C@@H]2CCSC)c1C | -1.92 | -13.3
32 | CN(C)C(=O)CN1C[C@@H]2CC[C@H](C1)N(Cc1cc(F)ccc1F)C2 | -0.16 | -37.1
33 | COC(=O)c1ccoc1COC(=O)CCc1ccc(OC)c(OC)c1 | -3.44 | 0.432
34 | CCc1nc(C2CCCN2C(=O)c2ccoc2C)no1 (configuration not stated) | 1.77 | -24
35 | Cn1ncc2c(=O)[nH]c(CN3CCCC3Cc3ccccc3)nc21 (configuration not stated) | 2.98 | 35.6
36 | Cn1cc(C(=O)N[C@@H]2CN(Cc3cccs3)[C@@H]3CCCO[C@@H]32)cn1 | 1.75 | -2.87
37 | Cc1ccc(CNCc2ccc(-n3nc(C)cc3C)nc2)cc1 | 1.23 | 22.8
38 | COCCN1CC[C@@H]2OC[C@H](C(=O)NCc3cccs3)C[C@@H]2C1 | 2.37 | -14.7
39 | Cc1ccc(C(=O)NCCCN2CCOCC2)c(Cl)c1 | 0.357 | -18.1
40 | CCc1nc(C2CCCN(C(=O)c3ccc4c(c3)nnn4C)C2)no1 (configuration not stated) | 4.32 | -19.5
41 | NC(=O)c1csc(C(=O)N2CCCC(n3ccnc3)C2)c1 (configuration not stated) | -4.35 | 0.351
42 | COCCN1CC[C@@H](O)[C@@H]1Cc1ccccc1 | 1.19 | -38.2
43 | Cc1nnc(C(C)NCC2(c3c(F)cccc3F)CCCC2)o1 (configuration not stated) | -1.77 | 9.79
44 | Cc1cccc(COC[C@]23COC[C@H]2CN(C(=O)c2ccsc2)C3)n1 | 1.56 | 7.59
45 | CN(C)C(=O)Cc1ccc(NC(=O)NC2CCCCC2)cc1 | -1.13 | 1.55
46 | CC(=O)Nc1ccc(S(=O)(=O)NC(=O)CCC2CCCO2)cc1 (configuration not stated) | 2.52 | -2.77
47 | Cc1ncc(CNC(=O)Cc2ccc(Cl)cc2)c(C2CCCN2C)n1 (configuration not stated) | 0.551 | 15.8
48 | Cc1nc(CCNC(=O)NC2CCN(c3ncccn3)CC2)cs1 | -2.14 | -10
49 | O=C(CCN1CCC(C(=O)c2cc(F)ccc2F)CC1)NC1CC1 | 1.41 | -24.2
50 | Cc1ccc(-n2nnc(CC(=O)N3CCSCC3)c2C)cc1 | 2.79 | -35.4
51 | Cc1nccn1CC1CCCN1CCCc1nc(-c2cccs2)no1 (configuration not stated) | 5.89 | 16.4
